# Assay results: PubChem BioAssay (NCATS)
# Results filed as inconclusive are left out. A call without a number means that no potency is given here. Activity calls are given as the source filed them. Calls follow the shape of the dose curve; as a rule, active = well fitted inhibition curve with a large enough effect; inconclusive = small, poorly fitted or top-dose-only effect; inactive = no such curve, though single readings can be large or run the other way.
# Tested on: Zika virus NS2B-NS3 protease (linked construct)
# Assay: Primary screen NINDS Rhodamine qHTS for Zika virus inhibitors (AID 1347160); also: nearly all actives have a fitted effect of over 55% in size
# Conditions: purified NS2B-NS3 protease, Rhodamine110 substrate fluorescence; series mostly up to 57.1 µM
# Description: Avindra Nath, Ph.D., National Institute of Neurological Disorders and Stroke (NINDS), Bethesda, MD
# Radhakrishnan Padmanabhan, Ph.D., Georgetown University (GU), Washington D.C.
# Zika Virus causes congenital defects, including microcephaly and is associated with Guillain-Barre syndrome, eningoencephalitis and myelitis in infected adult. […] Using a target-based approach, we hope to establish a screening paradigm to uncover novel, cell-active NS2B-NS3 protease (Zika Virus) specific inhibitors from NCATS' collection of small molecules using qHTS.
# Four assay panel was created to identify potential Zika Virus inhibitors. Namely, (1) GU unlinked NS2B-NS3 AMC tagged protease qHTS, (2) GU unlinked NS2B-NS3 Rhodamine tagged protease qHTS, (3) NINDS linked NS2B-NS3 AMC tagged protease qHTS, (4) NINDS linked NS2B-NS3 Rhodamine tagged protease qHTS. Active compounds were re-acquired and re-screened to confirm inhibition. Inhibitors were further screened against various confirmatory and counterscreens in dose response format.
# Early Translation Branch (ETB)
# National Center for Advancing Translational Sciences (NCATS), Rockville, MD
# National Institute of Health (NIH), Bethesda, Maryland
# For the linked assay, Nath lab (NINDS) provided the purified linked NS2B-NS3 protease which is consists of hydrophilic domain of NS2B linked to the NS3 protease domain by a flexible (-[…]-) linker. Control compound aprotinin is obtained from Thermo Scientific (#78432; Waltham, Massachusetts). Rhodamine110 substrate ([N-Cbz]-Nle-Lys-Arg-Arg-Rhod110-Arg-Arg-Lys-Nle-[N-Cbz]) was purchased from either Genscript or Bachem.
# 1536-well Protease (Rhodamine110 Substrate) Assay:
# Briefly, 3 microL of enzyme (25 nM final concentration), in assay buffer (10 mM Tris-HCl pH 8.0 with 0.01% Tween 20) were dispensed into a 1,536-well solid-bottom black plate (Greiner Bio One, Monroe, NC). Twenty-three nL of compounds (final concentration range 7.28 nM to 114 microM) or control Aprotinin (final concentration range 3.47 nM to 114 microM) were transferred via Wako Pin-tool (Wako Automation, Richmond, VA). Samples were incubated (room temperature, protected from light) for 15 minutes followed by a 1 microL Rhodamine110 substrate addition (1.5 microM final concentration). Plates were then immediately read on a ViewLux High-throughput CCD imager (PerkinElmer, Waltham, MA) equipped with FITC fluorescence optics (480(20) nm excitation, 540(25) nm emission), then incubated (room temperature, protected from light) for 15 minutes (~15% conversion). The change in fluorescence intensity over the 15-minute reaction period was normalized against no-inhibitor and no-enzyme controls and the resulting percent inhibition data were fitted to a 4-parameter Hill equation. Aprotinin was used as intraplate control.
# Potency is read from the fitted curve at half-maximal effect.
row,SMILES,Potency
1,COC[C@H]1OC(=O)c2coc3c2[C@@]1(C)C1=C(C3=O)C2CCC(=O)[C@@]2(C)C[C@H]1OC(C)=O (stereo not given in full),inactive
2,C[C@@H]1O[C@@H](O[C@H]2C[C@@H](O)[C@]3(CO)[C@H]4[C@H](O)C[C@]5(C)[C@@H](C6=CC(=O)OC6)CC[C@]5(O)[C@@H]4CC[C@]3(O)C2)[C@H](O)[C@H](O)[C@H]1O,inactive
3,CNC(=O)c1ccc(N2C(=S)N(c3ccc(C#N)c(C(F)(F)F)c3)C(=O)C23CCC3)cc1F,inactive
4,CC(O)(CS(=O)(=O)c1ccc(F)cc1)C(=O)Nc1ccc(C#N)c(C(F)(F)F)c1 (stereo not given),inactive
5,O=C(O)C(=O)c1cn(Cc2ccccc2)c2ccc(-c3ccc(OC(F)(F)F)cc3)cc12,2.51 µM (active)
6,NCC(O)c1ccc(O)cc1 (stereo not given),inactive
7,Cc1cc(SCc2sc(-c3ccc(C(F)(F)F)c(F)c3)nc2C)ccc1OCC(=O)O,1.78 µM (active)
8,O=c1[nH]c2ccccc2n1C1CCN(CCCC(c2ccc(F)cc2)c2ccc(F)cc2)CC1,inactive
9,C[C@H]1O[C@@H](O[C@H]2[C@@H](O)C[C@H](O[C@H]3[C@@H](O)C[C@H](O[C@H]4CC[C@@]5(C)[C@H](CC[C@@H]6[C@@H]5CC[C@]5(C)[C@@H](C7=CC(=O)OC7)CC[C@]65O)C4)O[C@@H]3C)O[C@@H]2C)C[C@H](O)[C@@H]1O,inactive
10,CNC(=O)N1N=C(c2ccc(N)cc2)c2cc3c(cc2CC1C)OCO3 (stereo not given),inactive
